Screening results from PubChem.
Rows were chosen to be rich in hits. Some 1.1% of all compounds tested hit in one or more screens of this group.
OPRM1-OPRD1 inv = inverse agonists of MOR-DOR heterodimerization, primary screen, cell-based, luminescence; Mu-type opioid receptor (Homo sapiens) + Delta-type opioid receptor (Homo sapiens), …; cell-based MOR-DOR heterodimer luminescence, inverse agonism; inhibition, % at 9.3 µM; hit rate 0.21% among 340,000; in the data active = inhibition above about 22%, passing the limit was not always enough
Target sequence (P35372 whole entry, looked up): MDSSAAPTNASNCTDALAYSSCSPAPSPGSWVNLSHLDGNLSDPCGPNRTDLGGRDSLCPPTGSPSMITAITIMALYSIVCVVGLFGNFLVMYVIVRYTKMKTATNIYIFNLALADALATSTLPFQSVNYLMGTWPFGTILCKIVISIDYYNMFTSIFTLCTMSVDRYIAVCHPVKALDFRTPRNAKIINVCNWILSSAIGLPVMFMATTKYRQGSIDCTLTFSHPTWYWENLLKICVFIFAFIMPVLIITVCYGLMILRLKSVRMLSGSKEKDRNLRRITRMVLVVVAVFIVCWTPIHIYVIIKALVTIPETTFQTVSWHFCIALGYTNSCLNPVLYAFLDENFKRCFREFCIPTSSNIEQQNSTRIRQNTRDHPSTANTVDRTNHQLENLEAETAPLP
Target sequence (P41143 whole entry, looked up): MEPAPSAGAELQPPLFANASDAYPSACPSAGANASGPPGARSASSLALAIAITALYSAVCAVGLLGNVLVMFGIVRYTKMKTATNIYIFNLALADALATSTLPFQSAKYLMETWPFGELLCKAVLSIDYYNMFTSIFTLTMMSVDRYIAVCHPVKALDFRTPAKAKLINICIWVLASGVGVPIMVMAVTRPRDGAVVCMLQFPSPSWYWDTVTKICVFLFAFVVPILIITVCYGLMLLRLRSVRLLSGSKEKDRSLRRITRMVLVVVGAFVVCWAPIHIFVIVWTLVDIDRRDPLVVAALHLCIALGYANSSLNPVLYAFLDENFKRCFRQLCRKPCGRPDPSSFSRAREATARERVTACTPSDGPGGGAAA
HTR5A ag ctr = HTR5A agonists in luminescence cell assay, primary screen, counter-screen for OPRM1-OPRD1 heterodimer agonist project, full-deck HTS. activation, % at 9.3 µM. hit rate 0.61% among 340,000. 5-hydroxytryptamine receptor 5A (Homo sapiens), P47898. cell-based; in the data active = activation mostly above about 9.5%, no sharp cut-off; inactive = mostly below about 7.6%
OPRM1-OPRD1 ag = agonists of OPRM1-OPRD1 heterodimerization, primary screen, cell-based, luminescence. Mu-type opioid receptor (Homo sapiens) + Delta-type opioid receptor (Homo sapiens), …. cells. activation, % at 9.3 µM. hit rate 0.3% among 340,000. AID 504326, 2011; in the data active = activation above about 18%
HTR5A inv ag = HTR5A inverse agonists in luminescence cell assay, primary screen, counter-screen for OPRM1-OPRD1 heterodimer inverse agonist project, full-deck HTS; HTR5A cell line, inverse agonism; inhibition, % at 9.3 µM; hit rate 0.083% among 340,000; in the data active = inhibition mostly above about 23%, no sharp cut-off; inactive = mostly below about 18%
Hits are given with their value; – = inactive.

SMILES | OPRM1-OPRD1 inv | HTR5A ag ctr | OPRM1-OPRD1 ag | HTR5A inv ag
COc1ccc(CNc2ncnc3sccc23)cc1OC | – | – | – | –
Cc1nc2cc(C(F)(F)F)ccc2n1C1CCN(CC(=O)N2CCOCC2)CC1 | – | 9.0 | – | –
O=C(Cc1ccccc1)NCCc1c[nH]c2ccccc12 | – | – | – | –
Cc1ccc2[nH]cc(CCNC(=O)C3CCCO3)c2c1 (stereo not given) | – | 11.3 | – | –
Cc1c(Nc2cc(Cl)c3nonc3c2[N+](=O)[O-])c(=O)n(-c2ccccc2)n1C | 46 | – | – | 33
Cc1ccccc1C(=O)N1CCC(C(=O)N(CC(C)C)c2c(N)n(Cc3ccccc3)c(=O)[nH]c2=O)CC1 | – | – | – | –
CCOc1cc(CNCc2cccnc2)cc(Br)c1OCC(N)=O | – | 10.1 | – | –
CCC(C)(C(=O)NC1CCCCC1)N(C(=O)Cc1cccs1)c1ccccc1 (stereo not given) | – | – | – | –
C#CCOCCOCCOCCNc1nc(N2CCOCC2)nc(N2CCN(C(=O)CCCCCCCCCCNC(=O)[C@@H](CCSC)n3cc(CCO)nn3)CC2)n1 | – | 13.5 | – | –
CS(=O)(=O)c1ncc(Cl)c(C(=O)Nc2ccc(OC(F)F)cc2)n1 | 34.5 | – | – | –
COc1cccc(NC(=O)CN(C)C(=O)/C=C/c2cn(-c3ccccc3)nc2-c2ccc(OC)c(OC)c2)c1 | – | – | – | –
CC(NC(=O)c1cc2c(s1)CS(=O)(=O)C2)c1ccccc1 (stereo not given) | – | – | – | –
O=C(NCC1CCN(Cc2ccccc2F)CC1)Nc1cccc(Br)c1 | – | 13.8 | – | –
N/C(=N\OC(=O)c1ccc(Cl)cc1)c1cccnc1 | – | 13.6 | – | –
COC(=O)c1cc(-c2ccc(Br)cc2)n[nH]1 | – | – | – | –
CCOC(=O)c1ccc(N=c2sc(C(=O)OC)cc(=O)n2Cc2ccco2)cc1 | – | 13.8 | – | –
O=c1c2ccccc2nc(/C=C/c2ccccc2)n1CCCO | – | 9.9 | – | –
CC1(C)Oc2ccc3ccc(=O)oc3c2/C(=C/O)C1=O | – | 13.5 | – | –
Cc1ccccc1-n1c(SCC(=O)NCC2CCCO2)nc2c([nH]c3ccccc32)c1=O (stereo not given) | 53.6 | – | – | 52.4
N/C(Cc1ccc(Cl)cc1)=N\OC(=O)c1ccc2ccccc2c1 | – | 34 | 27 | –
COc1ccc2ncc(S(=O)(=O)c3ccccc3)c(N3CCN(c4ccccc4)CC3)c2c1 | – | – | – | –
CCCOC(=O)c1cccc(Nc2nc(-c3cccnc3)nc3ccccc23)c1 | – | 14 | – | –
CCOC(=O)c1sc(NC(=O)CN(CC(C)C)CC(C)C)c(C(=O)OCC)c1C | – | 13 | – | –
O=C(COC(=O)c1ccc2c(=O)n3c(nc2c1)CCC3)Nc1ccccc1F | – | 11.1 | – | –
O=C(NC1CCN(S(=O)(=O)c2ccccc2F)CC1)c1cccnc1 | – | – | – | –
SMILES | OPRM1-OPRD1 inv | HTR5A ag ctr | OPRM1-OPRD1 ag | HTR5A inv ag
CN1CCN(c2ccccc2NC(=O)c2ccc(-c3cccc(Cl)c3)o2)CC1 | – | – | 62.5 | –
COCCCn1c(=O)c2sccc2n2c(CCCC(=O)N(C)Cc3ccco3)nnc12 | – | – | – | –
O=C(NCc1cc([N+](=O)[O-])ccc1O)c1cccnc1Sc1ccccc1Cl | – | – | – | –
CCc1ccc(S(=O)(=O)c2nnn3c2nc(NCCNC(C)=O)c2ccccc23)cc1 | – | 11.1 | – | –
O=C1NC(c2ccccc2)=C(c2ccc3ccccc3n2)C(c2ccccc2)N1 (stereo not given) | – | – | – | –
COc1ccc(Nc2nc(N)nc(CCl)n2)cc1 | – | 48 | 21 | –
O=C(NNC(=O)c1ccccc1[N+](=O)[O-])c1cccs1 | – | – | – | –
COC(=O)c1cc2c(s1)CS(=O)C2 (stereo not given) | – | 12 | – | –
Cc1cccc2c1N(CCCOc1ccc(C(C)(C)C)cc1)C(=O)C2=O | 30 | – | – | –
Cc1nnsc1C(=O)NNc1ccc(C(C)C)cc1 | – | – | – | –
O=C(Cc1ccccc1)NCc1ccc(-n2cccc2)cc1 | – | – | – | –
Cc1cccc(N2CCN(C(=O)c3ccc(-n4cncn4)c([N+](=O)[O-])c3)CC2)c1C | – | – | – | –
Cc1ccc(C)n1-c1sc2c(c1C#N)CCC(C)C2 (stereo not given) | – | 12.6 | – | –
Cc1cccc(N2CCN(S(=O)(=O)c3ccc4c(c3)NC(=O)CS4)CC2)c1C | – | 11.8 | – | –
O=C(Cc1ccccc1)NCC(=O)Nc1cccc(Cl)c1 | – | – | – | –
COc1ccc(CN2CCc3c([nH]c4ccccc34)C2)cc1Br | – | – | – | –
